PubChem BioAssay (NCI)
About 83,000 compounds went through this panel and 20% of them were active in at least one assay; those are over-represented in the sample as a whole.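 In brief: 96-well plates, 48 h treatment, single concentration, percent growth endpoint.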 Unmarked numbers belong to inactive results. Activity calls are given as the source filed them. The calls were made as follows: active = growth percent below 10; inactive = the rest.

Experiments:
Assay in all cases: NCI-60 one-dose screen, 48 h (100 = growth as untreated, 0 = no growth, -100 = all killed)
Conditions in all cases: 10 µM unless noted
[1] = system: SR leukemia
[2] = system: RPMI-8226 leukemia
[3] = system: OVCAR-5 ovarian
[4] = system: OVCAR-4 ovarian
[5] = system: SK-OV-3 ovarian
[6] = system: IGROV1 ovarian
[7] = system: OVCAR-3 ovarian
[8] = system: HS 578T breast
[9] = system: NCI/ADR-RES ovarian
[10] = system: OVCAR-8 ovarian

## O=C(Nc1ccc(Cl)cn1)C1(c2ccccc2)CCCCC1
[1]
  growth: -14.5% (active)
[2]
  growth: 93%
[3]
  growth: 102%
[4]
  growth: 91.6%
[5]
  growth: 117%
[6]
  growth: 534%
[7]
  growth: 118%
[8]
  growth: 107%
[9]
  growth: 125%

## CC(C)OC(=O)c1ccc2n1CCCc1cnc(Nc3ccccc3)nc1-2
[1]
  growth: 35.4%
[2]
  growth: 58.4%
[10]
  growth: 82.4%
[4]
  growth: 61.4%
[5]
  growth: 97%
[6]
  growth: 83.7%
[7]
  growth: 84.7%
[8]
  growth: 99%
[9]
  growth: 69.7%

## C/C(CCC(=O)O)=N/Nc1ccc([N+](=O)[O-])cc1
[1]
  growth: 40.6%
[2]
  growth: 51.9%
[10]
  growth: 70.4%
[4]
  growth: 66.3%
[6]
  growth: 103%
[7]
  growth: 89.9%
[8]
  growth: 92.9%

## Cc1ccc(S(=O)(=O)NC(CCC(=O)Nc2ccccc2)C(=O)Nc2ccccc2)cc1 (stereo not drawn)
[1]
  growth: 4.65% (active)
[2]
  growth: -17.1% (active)
[10]
  growth: -10.9% (active)
[4]
  growth: -4.83% (active)
[6]
  growth: -25.1% (active)
[7]
  growth: -42% (active)
[8]
  growth: 2.98% (active)
[9]
  growth: -24.7% (active)

## Cc1cc2cn3c4ccc(O)cc4[nH]c(=O)c3c2cc1C
[1]
  growth: -16.1% (active)
[2]
  growth: -37% (active)
[10]
  growth: -13.2% (active)
[3]
  growth: 32.6%
[6]
  growth: -1.79% (active)
[7]
  growth: -34.9% (active)
[8]
  growth: -31.8% (active)
[9]
  growth: 3.46% (active)

## CSC1=Nc2c(c(C)c(-c3ccccc3)n2CCCCl)C2=NC(=O)CN12
[1]
  growth: 12.8%
[2]
  growth: 50.5%
[10]
  growth: 88.4%
[4]
  growth: 75.5%
[5]
  growth: 87.5%
[6]
  growth: 47.9%
[7]
  growth: 85.2%
[8]
  growth: 84.6%

## COc1cc2ncnc(Nc3ccc4c(cnn4C(=O)Nc4ccccc4)c3)c2cc1OC
[1]
  growth: 1.84% (active)
[2]
  growth: 70.5%
[10]
  growth: 103%
[4]
  growth: 88.5%
[5]
  growth: 110%
[6]
  growth: 80.7%
[7]
  growth: 95.7%
[8]
  growth: 102%
[9]
  growth: 100%

## COc1cc(-c2nn(-c3ccc(NC(=O)Nc4ccc(Cl)c(C(F)(F)F)c4)cc3)cc2-c2ccncc2)ccc1Cl
[1]
  growth: -1.8% (active)
[10]
  growth: 8.56% (active)
[3]
  growth: 25%
[4]
  growth: 23.1%
[5]
  growth: 10.7%
[6]
  growth: 25.9%
[7]
  growth: 10.9%
[9]
  growth: -1.19% (active)

## CC1(C)CC(=O)C2=C(C1)Oc1nc(N)c(C#N)c(N)c1C2c1ccc(F)cc1 (stereo not drawn)
[1]
  growth: 55.3%
[2]
  growth: 163%
[3]
  growth: 105%
[4]
  growth: 102%
[5]
  growth: 115%
[6]
  growth: 500%
[7]
  growth: 121%
[8]
  growth: 103%
[9]
  growth: 122%

## COc1ccc(-c2nc(SCC(C)C)nc(Nc3ccccc3)c2C#N)cc1
[1]
  growth: 48.9%
[2]
  growth: 87.6%
[3]
  growth: 103%
[4]
  growth: -12.2% (active)
[5]
  growth: 97.6%
[6]
  growth: 74.7%
[7]
  growth: 46.2%
[8]
  growth: 72.7%
[9]
  growth: 85.9%

## COc1ccc(/C=N/c2cc(C(C)(C)C)nn2-c2ccccc2)cc1
[1]
  growth: 78.4%
[10]
  growth: 97%
[3]
  growth: 113%
[4]
  growth: 109%
[5]
  growth: 101%
[6]
  growth: 125%
[7]
  growth: 125%
[8]
  growth: 107%
[9]
  growth: 118%

## Cc1ccc(C(=O)NN)cc1
[1]
  growth: 80.3%
[3]
  growth: 116%
[4]
  growth: 98.2%
[5]
  growth: 110%
[6]
  growth: 124%
[9]
  growth: 103%

## CCCCS(=O)(=O)c1cc(Nc2ccc(O)c3c2C(=O)c2ccccc2C3=O)ccc1C
[1]
  growth: 58.6%
[2]
  growth: 80.9%
[3]
  growth: 78.5%
[4]
  growth: 78.9%
[5]
  growth: 87.8%
[6]
  growth: 81.8%
[7]
  growth: 46.4%
[9]
  growth: 82.2%

## OC(c1ccccc1)(c1ccccc1)C(F)(F)F
[1]
  growth: 85.3%
[10]
  growth: 112%
[3]
  growth: 93.9%
[4]
  growth: 122%
[5]
  growth: 103%
[6]
  growth: 115%
[9]
  growth: 106%

## CCOc1ccc(Br)cc1/C=C(\C#N)c1ccc([N+](=O)[O-])cc1
[2]
  growth: 84.7%
[10]
  growth: 70%
[3]
  growth: 94.6%
[4]
  growth: 45.2%
[5]
  growth: 44.4%
[6]
  growth: 71.4%
[7]
  growth: 65.8%
[8]
  growth: 7.59% (active)

## CCCCCCCCCCCCOC(=N)N(C)C
[1]
  growth: 82.4%
[2]
  growth: 99.7%
[3]
  growth: 99.4%
[4]
  growth: 117%
[5]
  growth: 97.3%
[6]
  growth: 106%
[7]
  growth: 92.6%
[8]
  growth: 97.1%
[9]
  growth: 102%

## O=C(Nc1ccccc1)Nc1ccc(Nc2ncnc3sc4c(c23)CCCC4)cc1
[1]
  growth: 97.9%
[2]
  growth: 99.3%
[3]
  growth: 119%
[4]
  growth: 107%
[5]
  growth: 99.6%
[6]
  growth: 107%
[7]
  growth: 103%
[8]
  growth: 85.3%
[9]
  growth: 107%

## CC(=O)/C(=C\c1c(-c2ccccc2)[nH]c2ccccc12)S(=O)(=O)c1ccccc1
[1]
  growth: -35.9% (active)
[10]
  growth: 12.4%
[3]
  growth: 1.33% (active)
[4]
  growth: 17.7%
[6]
  growth: -5.76% (active)
[7]
  growth: -36.6% (active)
[8]
  growth: 8.54% (active)
[9]
  growth: -5.66% (active)

## CC(C)(CNC1CCCCC1)OC(=O)c1ccccc1
[1]
  growth: 106%
[2]
  growth: 106%
[3]
  growth: 114%
[4]
  growth: 110%
[5]
  growth: 106%
[6]
  growth: 106%
[7]
  growth: 102%
[9]
  growth: 103%

## COc1ccc(/C=C/C(=O)/C=C/c2cc3ccccc3[nH]c2=O)cc1
[1]
  growth: -2.08% (active)
[2]
  growth: -22% (active)
[3]
  growth: 125%
[4]
  growth: 74.5%
[5]
  growth: 88.8%
[6]
  growth: 130%
[7]
  growth: 32%
[8]
  growth: 102%
[9]
  growth: 92.5%

## O=C(N/N=C/c1cc(Cl)ccc1O)C(=O)N/N=C/c1cc(Cl)ccc1O
[1]
  growth: 51.3%
[2]
  growth: 71.9%
[3]
  growth: 72.5%
[6]
  growth: 50.3%
[7]
  growth: 15.5%
[9]
  growth: 44.2%

## COc1cc([C@@H]2c3cc4c(cc3[C@H](O)[C@H]3COC[C@@H]23)OCO4)cc(OC)c1OC
[1]
  growth: 25.9%
[10]
  growth: 98.9%
[3]
  growth: 101%
[4]
  growth: 85.8%
[5]
  growth: 98.3%
[6]
  growth: 71.1%
[7]
  growth: 56.8%
[9]
  growth: 64.9%

## O=C(/C(Br)=C/c1ccccc1)c1ccccc1
[1]
  growth: -24.9% (active)
[10]
  growth: -26.5% (active)
[3]
  growth: 58.3%
[4]
  growth: 25.7%
[5]
  growth: 105%
[6]
  growth: 27.5%
[7]
  growth: -31.5% (active)
[9]
  growth: -11% (active)

## COc1cc(-c2nn(-c3ccc(NC(=O)c4cc(Cl)cc(Cl)c4)cc3)cc2-c2ccncc2)ccc1Cl
[1]
  growth: 14.6%
[10]
  growth: 96.9%
[3]
  growth: 95.7%
[4]
  growth: 100%
[5]
  growth: 111%
[6]
  growth: 116%
[7]
  growth: 81%
[9]
  growth: 84.2%

## Oc1ccc2ccccc2c1/C=N\Nc1ccccn1
[1]
  growth: 8.32% (active)
[2]
  growth: 25.2%
[3]
  growth: 65.3%
[4]
  growth: 8.67% (active)
[5]
  growth: 19.8%
[6]
  growth: -4.78% (active)
[7]
  growth: 5.04% (active)
[9]
  growth: 0.917% (active)

## Nc1nc(-c2cccc(Br)c2)cc(-c2cc3ccccc3oc2=O)n1
[1]
  growth: 89.6%
[2]
  growth: 98.7%
[3]
  growth: 106%
[5]
  growth: 97.8%
[6]
  growth: 67.2%
[7]
  growth: 99.6%
[8]
  growth: 87.3%
[9]
  growth: 105%

## COc1ccc(/C=C2\SC(=O)N(Cc3cc(=O)oc4ccc(OC)cc34)C2=O)cc1
[1]
  growth: 69.6%
[2]
  growth: 64.1%
[3]
  growth: 100%
[4]
  growth: 63.6%
[5]
  growth: 96.6%
[6]
  growth: 98.1%
[7]
  growth: 84.6%
[8]
  growth: 103%
[9]
  growth: 95.7%

## COC(=O)/C=C1/CCCCC1(C)C(=O)OC (stereo not drawn)
[1]
  growth: 92.8%
[2]
  growth: 101%
[3]
  growth: 118%
[4]
  growth: 103%
[5]
  growth: 110%
[6]
  growth: 107%
[7]
  growth: 118%
[8]
  growth: 105%
[9]
  growth: 111%

## O=C(Nc1ccc(-n2cc(-c3ccncc3)c(-c3ccc(Cl)c(O)c3)n2)cc1)Nc1ccc(Cl)c(C(F)(F)F)c1
[1]
  growth: -10.6% (active)
[10]
  growth: 1.06% (active)
[3]
  growth: 30.1%
[4]
  growth: 16.1%
[5]
  growth: 3.02% (active)
[6]
  growth: -0.0868% (active)
[7]
  growth: 2.48% (active)
[8]
  growth: -38.6% (active)
[9]
  growth: 6.63% (active)

## O=C(Oc1ccccc1)c1ccccc1Cl
[1]
  growth: 104%
[2]
  growth: 62.9%
[3]
  growth: 90.7%
[4]
  growth: 108%
[5]
  growth: 101%
[6]
  growth: 109%
[7]
  growth: 97.3%
[9]
  growth: 104%

## O=C(CN1C(=O)NC(c2ccccc2)(c2ccccc2)C1=O)c1ccc(N2CCCC2)cc1
[2]
  growth: 70.1%
[10]
  growth: 83.4%
[3]
  growth: 101%
[4]
  growth: 72.8%
[5]
  growth: 96.7%
[6]
  growth: 85.5%
[7]
  growth: 103%
[8]
  growth: 87.7%

## O=C(NCCO)C(F)(F)F
[1]
  growth: 98.7%
[2]
  growth: 109%
[3]
  growth: 96.6%
[4]
  growth: 118%
[5]
  growth: 100%
[6]
  growth: 106%
[7]
  growth: 101%
[8]
  growth: 106%
[9]
  growth: 106%
